CBX7 inh – CBX7 chromodomain binding inhibitors, primary screen, biochemical, AlphaScreen; AlphaScreen His6-CBX7 / biotin-H3K27me3 peptide binding; hits give low values; normalised signal (fraction of DMSO) (concentration not given with the values); 1.1% of 66,000 active; AID 1224903, 2016; in the data active means normalised signal below about 0.5
Target sequence (O95931 whole entry, looked up): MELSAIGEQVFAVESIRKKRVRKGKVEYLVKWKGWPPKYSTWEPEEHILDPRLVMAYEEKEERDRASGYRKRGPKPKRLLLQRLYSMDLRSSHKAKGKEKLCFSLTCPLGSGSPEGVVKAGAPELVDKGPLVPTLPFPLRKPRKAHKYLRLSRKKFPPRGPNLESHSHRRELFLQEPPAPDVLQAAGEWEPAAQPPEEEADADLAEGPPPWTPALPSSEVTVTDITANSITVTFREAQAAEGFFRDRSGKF
Large screens that a line does not name were inactive; ! = repeats disagree. The entries come from a sample that favours hits as a whole.

CCOc1ccccc1CNC(=O)CCCc1cn(C)c2ccccc12	CBX7 inh 0.38
O=C(Nc1nc(N2C(=O)c3ccccc3C2=O)n(-c2ccccc2)n1)c1ccc(F)cc1	CBX7 inh 0.09
Clc1ccc2nc(-c3ccccc3)c(Nc3ccc4c(c3)OCCO4)n2c1	none
CCOC(=O)c1cnc2c(OC)cccc2c1N1CCC(Cc2ccccc2)CC1	CBX7 inh 0.42
CCCCNC(=O)c1sc2ncn(CC(=O)Nc3ccccc3OC)c(=O)c2c1C	none
CCCC(=O)NC(c1ccc(C(C)C)cc1)c1cc(Cl)c2cccnc2c1O (stereo not given)	none
Cc1ccc(OCc2nc(C#N)c(N3CC(C)CC(C)C3)o2)cc1 (stereo not given)	none
Cc1cccc2nc(-c3ccsc3)c(Nc3ccc4c(c3)OCO4)n12	none
CCOc1ccc(Nc2nc(-c3sc(NC(=O)CC)nc3C)cs2)cc1	CBX7 inh 0.43
COc1cccc(-c2nc(-c3ccccc3)c(-c3cccs3)[nH]2)c1	none
Cc1cccc(CSc2nc3ccncc3n2Cc2cc(=O)n3ccccc3n2)c1	none
COC(=O)c1ccc2c(c1)N(C)C(=O)c1ccccc1S2(=O)=O	none
Cc1ccn2c(NC(=O)C3CCCCC3)c(-c3ccc(F)cc3)nc2c1	none
Fc1ccc(Nc2c(-c3ccccn3)nc3ccc(Cl)cn23)cc1	none
CCCN(C(=O)Cc1c(C(=O)O)[nH]c2ccc(Cl)cc12)c1cccc(Cl)c1	none
Cc1cc(C)c(NC(=O)CSc2nccn2-c2cccc(Cl)c2)c(C)c1	none
COc1ccc(C(NC(=O)CC(C)C)c2ccc3cccnc3c2O)cc1OC (stereo not given)	CBX7 inh 0.0613
COc1cc(Cl)c(S(=O)(=O)NCCc2c(C)[nH]c3ccc(C)cc23)cc1Cl	none
COc1ccc2cc(CCNC(=O)c3ccc(Cl)cc3Cl)c(=O)[nH]c2c1	none
CCOC(=O)Cc1csc(NC(=O)COc2ccc(C)cc2Br)n1	none
COc1ccc(OC)c(NC(=O)c2c(NCc3sccc3C)sc3c2CCCC3)c1	CBX7 inh 0.49
CC1CCCCC1NC(=O)C1c2cccn2CC(=O)N1C1CCCC1 (stereo not given)	none
CCN1CCN(CCCNC(=O)c2cn(C3CCCC3)c(=O)c3c2c2ccccc2n3C)CC1	none
O=c1cc(-c2ccccc2)nc(Nc2nc3ccccc3o2)[nH]1	none
CC(C)C(=O)NC(c1cccs1)c1cc(Cl)c2cccnc2c1O (stereo not given)	none
CCCCN(CCCC)c1c(NC2CCN(C(=O)OCC)CC2)c(=O)c1=O	none
COc1ccc(-c2csc(Nc3ccc4c(c3)OCO4)n2)cc1F	CBX7 inh 0.476!
Cc1ccc(C)c(-c2[nH]c(-c3ccc(C(=O)O)cc3)nc2-c2ccccc2)c1	none
CN(CCNC(=O)Cn1ncc2c1-c1ccccc1OC2)Cc1ccccc1	none
Clc1ccc(COc2cccc3cccnc23)cc1	none
COc1ccc(CCNC(=O)C2CCCN(c3nnc(-n4cccc4)s3)C2)cc1OC (stereo not given)	none
CC(C)(C)n1cnc2cc(NCc3ccccc3Cl)ccc21	CBX7 inh 0.4
CC(=O)Nc1nc(C)c(-c2csc(Nc3ccc(Br)cc3)n2)s1	none
CCOC(=O)c1c(NC(=O)COc2ccc(Cl)cc2C)sc2c1CCCC2	none
Cc1ccc(-n2c3c(cc(C(=O)Nc4ccc(Cl)cc4)c2=O)C(=O)CCC3)cc1	none
COC(=O)c1c[nH]n2c(NC3CCC(C)CC3)c(-c3cccc(F)c3)nc12 (stereo not given)	CBX7 inh 0.33
COCc1nnc(NC(=O)c2ccc(S(=O)(=O)N3CCCCC3C)cc2)o1 (stereo not given)	none
Cc1cc(Nc2cccc(C(F)(F)F)c2)n2nnnc2n1	none
CCOC(=O)c1cnc2ccc(OCC)cc2c1Nc1ccc2c(c1)OCCO2	none
O=C(CSc1nccn1-c1ccc(F)cc1)Nc1ccc(F)cc1F	none
COc1ccc(NC(=O)c2c(NCc3cccs3)sc3c2CCCCC3)cc1	none
O=C(CCc1ccccc1)NC(c1cccs1)c1cc(Cl)c2cccnc2c1O (stereo not given)	CBX7 inh 0.45
COC(=O)c1c[nH]n2c(=O)c(Cc3ccc(F)cc3Cl)c(C)nc12	none
c1ccc(-c2nnc3sc(-c4cnccn4)nn23)cc1	none
CC(C)C(=O)Nc1c2c(nn1-c1cccc(Cl)c1)CSC2	none
c1ccc(-c2nnc(Nc3ccccn3)c3ccccc23)cc1	none
O=C(Nc1ccc(C(F)(F)F)cc1)c1cnc(N2CCN(c3ncccn3)CC2)c2ccccc12	none
COc1ccc(OC)c(NC(=O)CSc2ccc3nnc(-c4ccccc4)n3n2)c1	none
CC(NS(=O)(=O)c1cccc2cccnc12)c1ccccc1 (stereo not given)	none
O=C(CCN1C(=O)c2cccnc2C1=O)Nc1cccc(F)c1	CBX7 inh 0.44
O=S(=O)(c1ccc(Cl)cc1)c1nc(-c2ccccc2F)oc1N1CCCCC1	none
CCOc1ccc2nc(C)cc(Nc3ccc(Br)cc3)c2c1	none
COc1ccc(-c2noc(CCC(=O)NCCCOC(C)C)n2)cc1	none
CC(=O)Nc1ccc(S(=O)(=O)Nc2ccc(S(=O)(=O)Nc3nccc(C)n3)cc2)cc1	none
COC(=O)c1c[nH]n2c(=O)c(Cc3cc(C)ccc3C)c(C)nc12	none
CCOc1ccccc1NC(=O)CSc1nccn1-c1cccc(C)c1	none
O=C(NCc1ccc2c(c1)OCO2)[C@@H](c1ccccc1)N1Cc2ccccc2C1=O	none
Cc1ccccc1N(C)C(=O)CCc1nc(-c2ccccc2F)no1	none
Cc1ccc2cc(CCNS(C)(=O)=O)c(=O)[nH]c2c1	none
COC(=O)c1c[nH]n2c(=O)c(Cc3ccccc3F)c(C)nc12	none
COC(=O)c1ccc(Nc2cc(C)nc3ccc(Cl)cc23)cc1	none
Cc1cc(=O)oc2c(CN3CCCC3)c(O)ccc12	none
CC(=O)Nc1nc(C)c(-c2csc(Nc3ccc(O)cc3)n2)s1	none
c1ccc(-c2csc(Nc3cccc4ccccc34)n2)cc1	none
COc1ccc(CNc2ccc3c(c2)ncn3C(C)(C)C)cc1	none
CCOC(=O)C1CCCN(C(=O)CCC(=O)Nc2ccc3nc(N4CCC(C)CC4)cc(C)c3c2)C1 (stereo not given)	none
CN1CC(=O)Nc2cc(C(=O)NCCCN3CCCC3)ccc21	none
COc1ccc(OC)c(S(=O)(=O)NCCc2c(C)[nH]c3ccc(OC)cc23)c1	none
CC(C)c1ccc(CNc2ccc3c(c2)ncn3C(C)(C)C)cc1	CBX7 inh 0.29
CCOCCCNC(=O)c1cnn2c(C(F)(F)F)cc(-c3ccccc3)nc12	none
Cc1ccc(OCC(=O)Nc2ccc(S(=O)(=O)Nc3ncccn3)cc2)cc1	none
Cc1c(C(=O)NCc2ccccc2)oc2ccc(S(=O)(=O)N3CCC4(CC3)OCCO4)cc12	none
O=C1CN(C(=O)COc2ccccc2)C(c2ccccc2)c2cc(Br)ccc2N1 (stereo not given)	CBX7 inh 0.477
CC(=O)N1CCc2cc(S(=O)(=O)Nc3ccc4c(c3)OCCO4)ccc21	none
COc1ccc(C(CC(=O)c2ccco2)Sc2cccc3cccnc23)cc1OC (stereo not given)	CBX7 inh 0.005
Cc1ccc(NC(=O)C2CCN(S(=O)(=O)c3cnc[nH]3)CC2)cc1F	none
COc1ccc(NC(=O)C2(NS(=O)(=O)c3cccc4cccnc34)CCCCC2)cc1OC	none
O=C(c1ccc(Cl)cc1)N1CCc2c([nH]c3ccccc23)C1c1ccc2c(c1)OCO2 (stereo not given)	none
O=S(=O)(c1ccccc1)c1nc(-c2ccccc2F)oc1N1CCCCC1	CBX7 inh 0.49

Screens from PubChem.
